According to PubChem BioAssay AID1814 (Broad Institute, 2009):
In all, about 300,000 compounds went through this assay and about 22,000 (7.3%) were called active. About 2% were inconclusive and are not listed. The sample as a whole holds a higher share of actives than the screen did. Values without a mark were called inactive. No stated cut-off is given here; in the data, active means activity score below about -60%; inconclusive means mostly about -28% to -61%; inactive means positive scores.

Assay: Activators via SNCA 5'UTR binding, MLPCN (AID 1814)
Settings: alpha-synuclein 5'UTR reporter, activators screen; stronger effect = lower value; tested at 7.5 µM

Structure (SMILES) | activity score
O=C1NC(c2ccncc2)Nc2sc3c(c21)CCCC3 (stereo not given) | -66.2% (active)
COc1ccccc1-c1nnc(NC(=O)c2ccc3ncsc3c2)o1 | -132% (active)
Cc1ccc(-c2nc(C#N)c(NCCCn3ccnc3)o2)cc1 | -87% (active)
CCOC(=O)c1nn(-c2cccc(C)c2)cc1C(=O)c1ccccc1 | -90.5% (active)
Cc1cccc(-n2c(C)cc(/C=N\NC(=O)c3cccs3)c2C)c1 | -62.2% (active)
Cc1nonc1NC(=O)CSc1nc2ccccc2cc1C#N | -91.1% (active)
Cc1ccc(C(=O)Nc2ccc3c(c2)OCO3)cc1S(=O)(=O)N1CCCCC1 | -66.6% (active)
CC(=NCc1ccco1)c1c(C(F)(F)F)[nH]n(-c2nc3ccccc3s2)c1=O | -117% (active)
Cc1ccsc1/C=C1\SC(N2CCOCC2)=NC1=O | -73% (active)
CCOC(=O)C1C(=O)C=C(c2ccc(OC)cc2)CC1c1ccco1 (stereo not given) | -74.2% (active)
O=C(Nc1ccccc1)c1ccc2c(c1)OCO2 | -148% (active)
O=C(Cc1ccc(Br)cc1)N1CCN(c2ccccn2)CC1 | -73.7% (active)
COc1cccc2[nH]c(C(=O)NCCc3ccccc3)cc12 | -162% (active)
CC(C)c1ccc(NC(=S)NC2CC3C=CC2C3)cc1 (stereo not given) | -134% (active)
CCn1c(SCC(=O)Nc2cccc(F)c2)nnc1-c1cc2cc(Br)ccc2o1 | -71.9% (active)
COc1cc(OC)cc(-c2nc(=S)n3ccsc3n2)c1 | -77.6% (active)
COc1ccccc1N1CCN(/N=C\C(Br)=C\c2ccccc2)CC1 | -74.9% (active)
CCCCC(=O)Nc1ccc2c(c1)OCCO2 | -102% (active)
C/C(=N\Nc1ncc(Cl)cc1Cl)c1cccs1 | -91.6% (active)
COc1ccc2c3c1O[C@H]1C[C@@H](O)C=C[C@@]31CCN(C)C2 | 62%
CC(=O)c1sc(NC(=O)c2ccc(C)cc2)nc1C | -112% (active)
Cc1ccc(-c2nn(-c3ccccc3)cc2/C=C2\SC(=S)N(CCCCCC(=O)O)C2=O)o1 | -89.9% (active)
Cc1ccc(-n2ncc3c2ncn2nc(-c4ccco4)nc32)c(C)c1 | -88.8% (active)
CC12CN3CCN(CC(C3)/C1=N\NC(=O)c1ccccc1N)C2 | -83.3% (active)
O=C(CSc1ccc(-c2ccc(-n3cccn3)cc2)nn1)Nc1ccc([N+](=O)[O-])cc1 | -99.7% (active)
O=C1N/C(=C/c2cccn2-c2ccccc2)C(=O)N1c1cccc(Cl)c1 | -65.3% (active)
CC(=O)Nc1ccc(Nc2c([N+](=O)[O-])cc(S(C)(=O)=O)cc2[N+](=O)[O-])cc1 | -75.2% (active)

Structure (SMILES) | activity score
CN1C2CCC1/C(=C\c1ccccc1Cl)C(=O)/C2=C\c1ccccc1Cl | -89% (active)
CCc1nnc(NC(=O)c2cccs2)s1 | -125% (active)
CSCCNC(=O)c1ccc2nc(Cc3ccccc3F)oc2c1 | -130% (active)
CC1Cc2ccccc2N1C(=O)CSc1nc2ccccc2o1 (stereo not given) | -87.9% (active)
CC(C)(C)c1ccc(C(=O)CSc2ncn[nH]2)cc1 | -158% (active)
Cc1cc(-c2n[nH]c(=S)n2/N=C/C(Br)=C/c2ccccc2)n[nH]1 | -235% (active)
Cc1ccc(NC(=O)c2cc3ccccc3o2)cc1 | -123% (active)
C/C(=N\NC(=O)c1ccccc1F)c1ccccn1 | 83%
CCN(CC)c1ccc(C(=O)c2cnc(/N=C/N(C)C)s2)cc1 | -64.1% (active)
CSc1nc2ccc(NC(=O)c3c(F)cccc3F)cc2s1 | -166% (active)
CN(C)c1ccc(/C=N/NC(=O)c2ccc(Cn3cc(Br)cn3)o2)cc1 | -69.3% (active)
COc1ccc(C(=O)c2c3ccc([N+](=O)[O-])cc3[n+]([O-])n2CCCN)cc1 | 63.1%
O=C(Cn1c(=S)nc2ccccn21)N1CCc2ccccc2C1 | -96.2% (active)
COc1ccc(/C=C/C(=O)Nc2cccnc2)cc1OC | -72.4% (active)
Clc1ccc(-c2csc(-c3ccncc3)n2)cc1 | -135% (active)
Cc1cccc(C(=O)Nc2ccc(C(=O)/C=C/c3cccs3)cc2)c1 | -92.4% (active)
COc1ccc(-n2ncc3c(N4CCc5ccccc54)ncnc32)cc1 | -240% (active)
Cc1nc2sc(C(=O)c3ccccc3)c(N)c2c2c1CCCC2 | -156% (active)
O=C(NCCc1ccccc1)c1ccc2c(c1)N(Cc1ccccc1)CCS2 | -105% (active)
Cc1ccc2nc(-c3ccncc3)cc(C(=O)Nc3ccc(OC(F)F)cc3)c2c1 | 67.6%
Cc1cccc(N=Nc2c(O)[nH]c3ccc(F)cc23)c1 | -147% (active)
O=C(Nc1ccc(N2CCOCC2)cc1)c1ccc2c(c1)OCO2 | -121% (active)
COc1cccc(C(=O)Nc2ccc(N3CCCC3)cc2)c1 | -189% (active)
O=C(CCc1ccccc1)Nc1ncc([N+](=O)[O-])s1 | -165% (active)
Cc1ccc(-c2csc(NC(=O)c3cnccn3)n2)cc1C | -97.7% (active)
COc1ccc2c(c1)O/C(=C\c1ccccc1O)C2=O | -94.2% (active)
O=C(NC1CC1)c1ccc(-c2ccccc2)cc1 | -142% (active)

Structure (SMILES) | activity score
COc1cc(N=Cc2c(O)[nH]c3ccccc23)cc(OC)c1OC | 81%
COc1ccc(-c2csc(NC3OC(=O)c4ccccc43)n2)cc1 (stereo not given) | -114% (active)
CCn1c(/C=C/c2ccc([N+](=O)[O-])o2)nc2ccccc2c1=O | -353% (active)
CC1(C)CCSC(/C=C/c2ccccc2)=N1 | -123% (active)
O=C(Nc1cccc2ccccc12)c1onc2c1CCCC2 | -204% (active)
Cn1c(CCCOc2ccc(Cl)cc2Cl)n[nH]c1=S | -63.6% (active)
COc1cccc(NC(=S)C(C#N)=C2N(C)c3ccccc3N2C)c1 | -86.1% (active)
Cc1cc2nc(SCCN3CCOCC3)[nH]c2cc1C | -115% (active)
C/C(=N\Nc1nc2ccccc2[nH]1)c1cccs1 | -116% (active)
Cc1c(C)c2cc3c4c(oc3c(C)c2oc1=O)CCCC4 | -61.9% (active)
O=C(NC(=S)Nc1ccccc1C(=O)O)c1ccc(-c2ccc(Br)cc2)o1 | -123% (active)
CCCc1ccc(OCCNC(=O)c2ccco2)cc1 | -90.6% (active)
C/C(=N/Nc1nc(-c2ccccc2)c(CC(=O)O)s1)c1ccccc1 | -168% (active)
COc1ccc2c(c1)CCc1c(C(=O)N3CCCC3)noc1-2 | -103% (active)
N#CC(=C1SC=CS1)c1nc(-c2ccccc2)cs1 | -305% (active)
COc1cc(NC(=O)Nc2ccc(C)cc2)cc([N+](=O)[O-])c1 | -141% (active)
CCOC(=O)/C(C#N)=C/c1ccc(OCC(=O)Nc2ccccc2)c(OC)c1 | -119% (active)
O=C(O)c1cccc(N=NN2CCCCCC2)c1 | -74.8% (active)
CC1=CC(=C(C#N)c2nc3ccccc3s2)C=C(C)N1c1ccc(F)cc1F | -123% (active)
CC(C)C(=O)Nc1ccc2c(c1)oc1ccccc12 | -225% (active)
S=C(NCCC1=CCCCC1)Nc1ccccc1 | -122% (active)
Cc1ccc(NC(=O)Nc2nnc(-c3ccncc3)s2)cc1 | -68% (active)
CC1CCC(NC(=O)CNC(=O)c2ccc3ccccc3c2)CC1 (stereo not given) | -74% (active)
COc1ccc(-c2ccc3nnc(SCC(=O)Nc4ccc(NC(C)=O)cc4)n3n2)cc1 | -81.8% (active)
CCN1CCN(c2ccc([N+](=O)[O-])cc2C(=O)c2ccc(Cl)cc2)CC1 | -107% (active)
CCCC(=O)Nc1ccc2c(c1)nc1n2CCSC1 | -94.7% (active)
CCOc1ccc(NC(=O)Nc2cc(C)on2)cc1 | -128% (active)

Structure (SMILES) | activity score
CC(C)c1cc(C(N)=O)c(NC(=O)c2cccc(COc3ccc(Br)cc3)c2)s1 | -194% (active)
O=C(Nn1c(SCc2ccc([N+](=O)[O-])cc2)nc2ccccc2c1=O)c1ccc(F)cc1 | -81.2% (active)
O=C(c1cc(COc2ccc(F)cc2F)on1)N1CCOCC1 | -124% (active)
COc1cc(/C=C(\C#N)c2nc3ccccc3[nH]2)ccc1O | -152% (active)
Cc1sc2ncnc(Sc3nc4ccccc4s3)c2c1C | -71% (active)
COCC1CCCN(Cc2nc(-c3ccc4c(c3)OCO4)no2)C1 (stereo not given) | -62.5% (active)
Cc1nc(C)c(-c2csc(NCCc3ccccc3)n2)s1 | -84.7% (active)
Cc1ccc(NC(=O)c2sc3nc(N)c(C#N)cc3c2N)cc1 | -133% (active)
O=C(CC1SCCNC1=O)Nc1ccc(Cl)c(Cl)c1 (stereo not given) | -77.7% (active)
CC(C)(C)C(=O)Nc1ccc(C(=O)N/N=C/c2ccccc2OC(=O)c2ccc(Cl)cc2Cl)cc1 | 65.2%
CC(C)[C@@H]1COC(c2cccc(C3=N[C@H](C(C)C)CO3)c2)=N1 | -152% (active)
Cc1ccccc1-c1n[nH]c(=S)n1/N=C/c1ccc(-c2ccccc2Br)o1 | 57.9%
COc1cc(/C=N/Nc2nc3ccccc3s2)ccc1O | -82.9% (active)
COc1ccc(S(=O)(=O)N2CCCC(C(=O)Nc3ccc(NC(=O)c4ccccn4)cc3)C2)cc1 (stereo not given) | -87.5% (active)
COC(=O)c1c(NC(=O)c2ccccc2F)sc2c1C(C(=O)OC)CC2 (stereo not given) | -72.4% (active)
COc1ccccc1/C=N/Nc1nc(C)c(C(C)=O)s1 | -154% (active)
COc1ccc(/C=N/Nc2nc3ccccc3o2)cc1OC | -162% (active)
Cc1ccc(-c2nn(-c3cccc(F)c3)cc2CNCCc2ccncc2)o1 | -74% (active)
Nc1[nH][nH]c(=O)c1N=Nc1ccc2c(c1)OCO2 | -112% (active)
OCCCNc1nccc(-c2cc(Nc3cccc(Cl)c3)ncn2)n1 | 73.3%
CSc1nc(N(C)NC(=O)c2cccc(C)c2)c2ccccc2n1 | 114%
O=C(Nc1ncccc1O)c1ccc(S(=O)(=O)N2CCCC2)cc1 | -67.4% (active)
O=C(COc1ccc([N+](=O)[O-])cc1)Nc1ccc(N2CCCC2)cc1 | -69.6% (active)
CCc1nnc(NC(=O)/C=C/c2ccc(C)o2)s1 | -74.1% (active)
